Source: PubChem BioAssay (National Center for Advancing Translational Sciences (NCATS))
Shown are actives, neighbours in structure and some others; about 4.3% of the full set was active somewhere.
DRD3 antagonist: antagonists of human D3 dopamine receptor; P35462; max response, negative = inhibition, %; D3R cells, DiscoveRx beta-arrestin luminescence, antagonist mode; active compounds read low; actives 2.5% (n = 360,000); AID 652054; in the data active means max response below about -50%; inconclusive means no clear call, values can overlap the other calls
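Cells expressing the human receptor were seeded at 1500 cells/well, incubated overnight at 37 degrees C in 5% CO2, then exposed to library compounds with dopamine controls for 90 minutes at 37 degrees C before luminescent detection.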
GLP1R inv ag: acts as inverse agonist at human GLP-1 receptor | HEK293 GLP-1R CRE-luciferase, luminescence, 24 h; GLP-1R form is constitutively active | P43220 | actives 1.6% (n = 410,000) | Potency, µM (series often up to 38.3 µM), actives largely listed as inhibitors; further: nearly all actives have a fitted effect of over 55% in size
Target sequence (P43220 whole entry, looked up): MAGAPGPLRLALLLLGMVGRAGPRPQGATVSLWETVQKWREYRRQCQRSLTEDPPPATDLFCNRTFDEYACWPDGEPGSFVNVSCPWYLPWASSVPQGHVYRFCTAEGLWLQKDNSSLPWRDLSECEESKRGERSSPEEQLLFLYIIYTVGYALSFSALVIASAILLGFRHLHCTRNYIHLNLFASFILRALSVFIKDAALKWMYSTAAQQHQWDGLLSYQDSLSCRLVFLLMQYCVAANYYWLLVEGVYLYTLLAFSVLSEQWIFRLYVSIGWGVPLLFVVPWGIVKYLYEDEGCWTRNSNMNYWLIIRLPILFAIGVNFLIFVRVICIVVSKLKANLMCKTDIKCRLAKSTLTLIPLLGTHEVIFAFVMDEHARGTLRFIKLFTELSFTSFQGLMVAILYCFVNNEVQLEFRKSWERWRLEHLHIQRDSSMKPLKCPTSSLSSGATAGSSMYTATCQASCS
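Luminescence readout: a drop in cAMP-driven luciferase signal flags inverse agonism at a constitutively active GLP-1R stably expressed in HEK293. Compound exposure lasted 24 hr at 37 deg C, 5% CO2.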
GLP1R ag: activates the human GLP-1 receptor | P43220 | HEK293 GLP-1R CRE-luciferase, luminescence, 4-6 h; cells express a hypersensitive GLP-1R form | Potency, µM (doses to about 45.6 µM), most hits filed as activators | actives 0.007% (n = 380,000) | AID 624172
D3 ag: D3 dopamine receptor (human) agonism; D3R DiscoveRx beta-arrestin cells, luminescence, 90 min; P35462; actives 0.58% (n = 410,000); max activation, %; in the data active means max activation above about 30%
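Agonist-mode cell screen: cells plated at 1500/well and incubated overnight at 37 °C, then exposed to library compounds for 90 min at 37 °C. Detection reagent was added for 30–60 min at room temperature, and luminescence was read.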
Numbers stand for hits; [ ] = another dose, or the depositor's remark. Unless noted, the call rests on the fitted dose curve; in most records, active means well fitted curve in the direction sought with a large enough effect; inconclusive means small, poorly fitted or top-dose-only effect, or another doubt; inactive means no such curve, though single readings can be large; an effect the other way counts as inactive or inconclusive.

How did Cn1c2ccccc2c(=O)c2ccc(C#CC3(N)CCCCC3)cc21 do in these assays?
DRD3 antagonist: inactive; GLP1R inv ag: inactive; GLP1R ag: inactive; D3 ag: inactive

Results for COc1ccc(-c2cc(-c3ccc(F)cc3)nc3c2COc2ccc(F)cc2-3)cc1 ?
GLP1R inv ag: inactive; GLP1R ag: inactive; D3 ag: inactive

Results for O=C1CCN(Cc2cccnc2)CCN1[C@H](CO)Cc1ccccc1 ?
DRD3 antagonist: -66.8; GLP1R inv ag: inactive; GLP1R ag: inactive; D3 ag: inactive

Results for CCc1ccc(CNC(=O)CN2C(=O)c3cccnc3Oc3ccc(C)cc32)cc1 ?
GLP1R inv ag: inactive; D3 ag: inactive

Results for O=C(N/N=C/c1ccco1)c1cc(-c2ccc3ccccc3c2)n[nH]1 ?
DRD3 antagonist: -74.9; GLP1R inv ag: inconclusive; GLP1R ag: inactive; D3 ag: inactive

How did CCCCN1C(=N)N([C@@H](CCC)CN2CCC[C@H]2CN2C(N)=NC[C@@H]2Cc2ccccc2)C[C@H]1Cc1ccccc1 do in these assays?
DRD3 antagonist: -79.5; GLP1R inv ag: inactive; GLP1R ag: inactive; D3 ag: inactive

Results for Cc1nc(N2CCOCC2)c2c(C(=O)N(C)Cc3ccccc3)c(C)oc2n1 ?
GLP1R inv ag: inactive; D3 ag: inactive

What do the screens show for `N#Cc1ccc(OCCOCCNC2CCCC2)cc1`?
DRD3 antagonist: -50; GLP1R inv ag: inactive; GLP1R ag: inactive; D3 ag: inactive

What do the screens show for `Cc1cccc(N2CCN(S(=O)(=O)c3cn(C)c(C)n3)CC2)c1C`?
GLP1R inv ag: inactive; GLP1R ag: inactive; D3 ag: inactive

How did O=C(COC(=O)c1cccnc1Cl)NC(=O)c1ccc(OC(F)F)cc1 do in these assays?
DRD3 antagonist: -52.8; GLP1R inv ag: inactive; GLP1R ag: inactive; D3 ag: inactive

What do the screens show for `Cc1cc(=O)n2[nH]c(=O)c(N=Nc3ccccc3)c2[nH]1`?
DRD3 antagonist: -84; GLP1R inv ag: inactive; GLP1R ag: inactive; D3 ag: inactive

How did CCN(CC)S(=O)(=O)c1ccc(S(=O)(=O)Nc2ccc(C(=O)N3CCCC3)cc2)cc1 do in these assays?
DRD3 antagonist: -56; GLP1R inv ag: inactive; GLP1R ag: inactive; D3 ag: inactive

How did CC(=O)N(C)C1=C(N2CCOCC2)C(=O)c2ccccc2C1=O do in these assays?
DRD3 antagonist: -57; GLP1R inv ag: inconclusive; GLP1R ag: inactive; D3 ag: inactive

Results for O=C(Nc1ccccc1C(=O)NCCCN1CCOCC1)c1ccccc1 ?
DRD3 antagonist: inactive; GLP1R inv ag: inactive; GLP1R ag: inactive; D3 ag: inactive

Results for O=C(O)c1cc(-c2ccc(C(F)(F)F)cc2)nc2n[nH]c(-c3ccccc3)c12 ?
GLP1R inv ag: inactive; D3 ag: inactive

What do the screens show for `CC(C)(CO)NCc1c(OCc2ccc(Cl)cc2)ccc2ccccc12`?
DRD3 antagonist: inactive; GLP1R inv ag: 5.6µM; GLP1R ag: inactive; D3 ag: inactive

Results for COC(=O)C1CCCN1C(=O)c1cccs1 (centres undefined) ?
DRD3 antagonist: -75.9; GLP1R inv ag: inactive; GLP1R ag: inactive; D3 ag: inactive

What do the screens show for `CC1CCCN(CC(O)COc2ccc(-c3ccccc3)cc2)C1` (centres undefined)?
DRD3 antagonist: inconclusive; GLP1R inv ag: inconclusive; GLP1R ag: inactive; D3 ag: inactive

How did O=C(O)CCn1cc(/C=C\C(=O)c2ccc(Cl)cc2)c(-c2cccc(Br)c2)n1 do in these assays?
DRD3 antagonist: inactive; GLP1R inv ag: 13µM; GLP1R ag: inactive; D3 ag: inactive

Results for OCCN(CCO)c1ccc(C(c2ccccc2Cl)c2ccc(N(CCO)CCO)cc2Cl)c(Cl)c1 ?
DRD3 antagonist: inactive; GLP1R inv ag: 5.01µM; GLP1R ag: inactive; D3 ag: inactive

What do the screens show for `CC(NC(=O)/C(C#N)=C/c1ccc([N+](=O)[O-])o1)c1ccccc1` (centres undefined)?
DRD3 antagonist: -96.0; GLP1R inv ag: inconclusive; GLP1R ag: inactive; D3 ag: inactive

Results for S=C(c1ccc(-c2ccc(Cl)cc2Cl)o1)N1CCCCC1 ?
DRD3 antagonist: inactive; GLP1R inv ag: 10µM; GLP1R ag: inactive; D3 ag: inactive

How did CN(C)c1ccc(N=Nc2nccs2)cc1 do in these assays?
DRD3 antagonist: -82.3; GLP1R inv ag: inconclusive; GLP1R ag: inactive; D3 ag: inactive

What do the screens show for `CC(C)N1[N]C(=C2C=c3cc(O)ccc3=N2)c2c(N)ncnc21`?
GLP1R ag: inactive

Results for CCCCN(CCCC)/C(N)=N/c1nc(C)cc(C)n1 ?
DRD3 antagonist: inactive; GLP1R inv ag: 4µM; GLP1R ag: inactive; D3 ag: inactive

What do the screens show for `CCC(C)c1ccccc1NC(=O)COC(=O)c1ccc2[nH]c3c(c2c1)CCCC3` (centres undefined)?
DRD3 antagonist: inactive; GLP1R inv ag: 5.62µM; GLP1R ag: inactive; D3 ag: inactive

How did COc1ccccc1N1CCN(C(=O)C(CC(C)C)NC(=O)C2CCCCC2)CC1 (centres undefined) do in these assays?
DRD3 antagonist: inactive; GLP1R inv ag: inconclusive; GLP1R ag: inactive; D3 ag: inactive

What do the screens show for `CC(C)Oc1ccccc1C1CC(=O)Nc2cc3c(cc21)OCCO3` (centres undefined)?
DRD3 antagonist: inactive; GLP1R inv ag: inactive; GLP1R ag: inconclusive; D3 ag: 36.2

How did O=C(Nc1ccccc1)C1Cc2c(-c3ccco3)ccnc2O1 (centres undefined) do in these assays?
DRD3 antagonist: inactive; GLP1R inv ag: inactive; GLP1R ag: inactive; D3 ag: inactive

Results for Cc1c(C(=O)NCc2ccc(F)cc2)oc2ccc(S(=O)(=O)N3CCOCC3)cc12 ?
DRD3 antagonist: inactive; GLP1R inv ag: inconclusive; GLP1R ag: inactive; D3 ag: inactive

What do the screens show for `COc1ccc(S(=O)(=O)NCCc2sc(C)nc2C)cc1F`?
GLP1R inv ag: inactive; GLP1R ag: inactive; D3 ag: inactive

What do the screens show for `CCOC(=O)c1c(C)nc2c(c1-c1ccccc1)C(=O)c1ccccc1-2`?
DRD3 antagonist: inactive; GLP1R inv ag: inactive; GLP1R ag: inactive; D3 ag: 41

Results for CC1=C[C@@H](O)CC(C)(C)[C@@H]1/C=C/C(C)=C/C=C/C(C)=C/C=C/C=C(C)/C=C/C=C(C)/C=C/C1=C(C)C[C@H](O)CC1(C)C ?
GLP1R ag: inactive

Results for Cc1ccc(C(=S)N2CCN(Cc3ccccc3)CC2)s1 ?
DRD3 antagonist: -69.5; GLP1R inv ag: inconclusive; GLP1R ag: inactive; D3 ag: inactive

How did COc1ccc(-c2nc3ccccc3c(C(=O)Nc3ccc(S(=O)(=O)Nc4cc(C)on4)cc3)c2C)cc1 do in these assays?
DRD3 antagonist: inactive; GLP1R inv ag: 5.01µM; GLP1R ag: inactive; D3 ag: inactive

Results for CCOc1c(Cl)cc(C(=O)NCCN2CCCCC2)cc1Cl ?
DRD3 antagonist: -73; GLP1R inv ag: inactive; GLP1R ag: inactive; D3 ag: inactive

Results for CCn1ccc2cc(S(=O)(=O)N3CCCN(C(=O)Nc4ccccc4C(F)(F)F)CC3)ccc21 ?
GLP1R inv ag: inactive; GLP1R ag: inactive; D3 ag: inactive
